Records with an inconclusive call do not appear. A number with no mark means an inactive call. Calls of active or inactive are those of the source. Calls follow the shape of the dose curve; as a rule, active = well fitted cell-killing curve with a large enough effect; inconclusive = small, poorly fitted or top-dose-only effect, or effect the other way; inactive = flat fitted curve, though single readings scatter.
system: CAOV3; assay: Primary qHTS to identify gynecologic anti-cancer compounds using libraries of approved drugs and bioactive compounds (AID 1345084); conditions: Gynecologic cancer cell panel viability, ATPlite luminescence, 48 h; series mostly up to 57.5 µM; activity change, negative = cytotoxicity: at the top concentration; also: nearly all actives have a fitted effect of over 55% in size
Excerpt: National Center for Advancing Translational Sciences [NCATS] Assay Overview: Chemotherapeutic drug responses vary from cancer to cancer and from patient to patient. These variations could be caused by a number of factors including patient genomic background, tumor mutations, tumor heterogeneity, and aspects of drug treatment. Chemotherapeutic drug resistance is also a common issue and can lead to ineffective treatment and patient death. Here we have profiled the cell killing effects of thousands of compounds to characterize the responses in three gynecological cancers, identify cancer-selective compounds, and understand the diversity of responses to these compounds from pan-cancer suppressors to single cell line selective compounds. In this assay, we screened a 7,914 compound drug library that included approved drug and bioactive compounds in six ovarian, three cervical, and […] placental cancer cell lines using the ATPlite assay for cell viability. […] The cervical cancer cell lines included HeLa, Ca Ski, and C-33 A. The placental cancer cell lines included JEG-3. HEK 293T cells were used as the control cell line to determine the selectivity index. ATPlite is a luminescence based assay reliant on the conversion of a luciferase substrate to light in the presence of ATP. As a cytotoxic compound will suppress growth and decrease the number of cells, the concentration of ATP will decrease, and less light signal will be detected in the well.
Assay Protocol Summary: 1,000 cells in 4 uL of media were dispensed into white, solid bottom 1536-well plates using a Multidrop Combi (Thermo Scientific). The Assay plates were incubated for 16 hours at 37 C with 5% CO2 in assay plates, followed by the addition of 23 nL of DMSO or drug dissolved in DMSO. Each compound was assayed in five concentrations (0.092, 0.46, 2.3, 11.5, and 57.5 uM), using the automated Wako 1536 Pin Tool workstation and incubated at 37 C with 5% CO2 48 hours. 4 uL of ATPlite, the ATP monitoring reagent, was then added to the each well of the assay plates using the Multidrop Combi reagent dispenser followed by incubation for 15 minutes at room temperature. The resulting luminescence was measured using the ViewLux plate reader.
% is scaled to controls: 0 for no effect and ±100 for the full control effect; potency is read from the fitted curve at half-maximal effect.

Compound	activity change, negative = cytotoxicity	Potency
Oc1ccc2c3c1O[C@H]1[C@H](N(CCCl)CCCl)CC[C@@]4(O)[C@@H](C2)N(CC2CC2)CC[C@]314	11.9% [at 11.6 µM]	
CC(=O)OC1CC(O)C(C)(C)C2CC(OC(C)=O)C3(C)C(CCC4(C)C(c5ccoc5)C(=O)C5OC543)C12C (stereo not given)	-17.5% [at 25.3 µM]	
CN1[C@@H]2CC[C@H]1CC(OC(=O)C1C=Nc3ccccc31)C2 (stereo not given in full)	5.69%	
COc1ccccc1CN[C@H]1C2CCN(CC2)[C@H]1C(c1ccccc1)c1ccccc1	2.37%	
CCN1C[C@]2(COC(=O)c3ccccc3N3C(=O)C[C@H](C)C3=O)CC[C@H](OC)[C@@]34[C@@H]5C[C@H]6[C@H](OC)[C@@H]5[C@](O)(C[C@@H]6OC)[C@](O)([C@@H](OC)[C@H]23)[C@@H]14	13.8%	
COC(=O)C1(C)CCC(O)C2(C)c3c(O)cc(C(C)C)cc3C(O)C(OC(C)=O)C12 (stereo not given)	15.7% [at 25.3 µM]	
C[C@H]1O[C@@H](O[C@H]2C[C@@H](O)[C@]3(CO)C4C(CC[C@]3(O)C2)[C@@]2(O)CC[C@H](C3=CC(=O)OC3)[C@@]2(C)C[C@H]4O)[C@@H](O)[C@@H](O)[C@H]1O (stereo not given in full)		0.562 µM (active)
C=CC(C)(C)c1[nH]c2cccc3c2c1C[C@@H]1[C@@H]3[C@@H](OC(C)=O)[C@H](C)CN1C	7.95% [at 38.5 µM]	
Cc1cn(C[C@H](N)C(=O)O)c(=O)n(Cc2cc(-c3ccccc3)sc2C(=O)O)c1=O	11.3%	
C[C@@](O)(COc1ccc(C#N)cc1)C(=O)Nc1ccc(C#N)c(C(F)(F)F)c1	11.8%	
COC1CC(=O)C23C(=O)NC(CC(C)C)C2C(C)=C(C)C(OO)C3/C=C(\C)CCC(O)C1O (stereo not given)	-11.5% [at 25.3 µM]	
CN1C(=O)c2ccccc2NC(=O)[C@]12O[C@@H]2c1ccccc1	-4.47%	
C=C(CO)C(=O)O[C@H]1C/C(C)=C/CC/C(CO)=C/[C@H]2OC(=O)C(=C)[C@H]12	3.98% [at 38.5 µM]	
CC1=C2C(=O)C3[C@@H](CC=C4C[C@@H](O)CC[C@@]43C)[C@@H]2CC[C@]12O[C@@H]1C[C@H](C)CN[C@H]1[C@H]2C (stereo not given in full)	3.43% [at 25.3 µM]	
CC1=CC2/C=C(\C)CCC(O)C3OC(C)(C)OC3CC(=O)OC23C(=O)NC(CC(C)C)C3C1C (stereo not given)	-11.1% [at 25.3 µM]	
CCC(C)(OC(C)=O)C(=O)O[C@H]1[C@H](OC(C)=O)C[C@@H]2[C@@](C)([C@@H]3C[C@H]4C=CO[C@H]4O3)[C@H](C)C[C@H](OC(C)=O)[C@@]2(COC(C)=O)[C@@]12CO2 (stereo not given in full)	-25.4% [at 25.3 µM]	
CC(=O)OC1CC(O)C2(C)C(CC(OC(C)=O)C3(C)C2CCC2(C)C(c4ccoc4)C(=O)C4OC423)C1(C)C (stereo not given)	-7.63% [at 25.3 µM]	
Clc1ccc(OCC2=NCCN2)cc1Cl	18.1%	
COCC1OC(=O)c2coc3c2C1(C)C1=C(C3=O)C2CCC(=O)C2(C)CC1O (stereo not given)	7.87% [at 38.5 µM]	
CC12CCC3C(CCC4(O)CC(O)CCC34C=O)C1(O)CCC2C1=CC(=O)OC1 (stereo not given)		2 µM (active)

Compound	activity change, negative = cytotoxicity	Potency
C/C=C(\C)C(=O)OC1CC2C(CC=C3CC(OC4CC(OC)C(OC5CC(OC)C(OC6OC(C)C(OC7OC(CO)C(O)C(O)C7O)C(OC)C6O)C(C)O5)C(C)O4)CCC32C)C2(O)CCC(C(C)=O)C12C (stereo not given)	5.78% [at 11.6 µM]	
CCCN1CCO[C@H]2c3cc(O)ccc3OC[C@@H]21	9.04%	
CC(C)(O)[C@H]1O[C@H]2CC[C@@]3(C)[C@@](O)(CC[C@H]4Cc5c([nH]c6ccccc56)[C@@]43C)C2=CC1=O	22.3% [at 25.3 µM]	
COC1C(O)C(OC2CCC3(C=O)C(CCC4C3CCC3(C)C(C5=CC(=O)OC5)CCC43O)C2)OC(C)C1OC1OC(CO)C(O)C(O)C1O (stereo not given)		2 µM (active)
Cc1cccc(NC(=O)N[C@@H]2N=C(c3ccccc3)c3ccccc3N(C)C2=O)c1	8.36%	
CN1C(=O)N(c2ccc(C#N)c(C(F)(F)F)c2)C(=O)[C@]1(CO)c1ccccc1	2.77%	
CN1[C@H]2C[C@H](OC(=O)[C@H](CO)c3ccccc3)C[C@@H]1[C@@H](O)C2	2.89%	
CCC(C)(C#N)O[C@@H]1O[C@H](CO)[C@@H](O)[C@H](O)[C@H]1O (stereo not given in full)	4.46%	
N#CC(OC1OC(COC2OC(CO)C(O)C(O)C2O)C(O)C(O)C1O)c1ccccc1 (stereo not given)	22.4% [at 25.3 µM]	
COc1cc(C)[nH]c(=O)c1CNC(=O)c1c(C)n([C@H](C)C2CCOCC2)c2ccccc12	18.9%	
COc1cc2c(cc1OC)[C@@]13CCN4CC5=CCO[C@H]6CC(=O)N2[C@H]1[C@H]6[C@H]5C[C@H]43	5.61% [at 25.3 µM]	
CCN1CC2(COC)C3[C@@H](OC)C4C1C3(C1C[C@]3(O)[C@H](OC(=O)c5ccccc5)C1[C@]4(OC(C)=O)[C@@H](O)[C@@H]3OC)[C@H](OC)C[C@H]2O (stereo not given in full)	8.98%	
COc1c(C(C)C)cc2c(c1O)[C@@]1(C(=O)O)CCCC(C)(C)C1CC2 (stereo not given in full)	-0.952% [at 38.5 µM]	
COC1CC(O[C@H]2CC[C@@]3(C)C(=CCC4C3C(O)[C@@H](O)[C@]3(C)[C@@H](C(C)=O)CC[C@]43O)C2)OC(C)C1OC1CC(OC)C(OC2OC(C)C(O)C(O)C2O)C(C)O1 (stereo not given in full)	-3.8% [at 11.6 µM]	
CC[C@H]1CN2CC[C@H]1C[C@@H]2[C@@H](O)c1ccnc2ccc(OC)cc12	2.21% [at 38.5 µM]	
C/C=C(\C)C(=O)O[C@H]1[C@H](OC(C)=O)[C@]2(CO)[C@H](O)[C@H](O)[C@]3(C)C(=CCC4[C@@]5(C)CC[C@H](O[C@@H]6O[C@H](C(=O)O)[C@@H](O)[C@H](O[C@@H]7OC[C@H](O)[C@H](O[C@@H]8OC[C@H](O)[C@H](O)[C@H]8O)[C@H]7O)[C@H]6O[C@@H]6O[C@H](CO)[C@@H](O)[C@H](O)[C@H]6O)C(C)(C)C5CC[C@]43C)[C@@H]2CC1(C)C (stereo not given in full)	0.059% [at 6.55 µM]	
O=C1C[C@@H]2OCC=C3CN4CC[C@]56c7ccccc7N1[C@H]5[C@H]2[C@H]3C[C@H]46	1.6% [at 38.5 µM]	
C=C1[C@@H]2CC[C@@]3(C)[C@H](c4ccoc4)OC(=O)C[C@]13O[C@H]1CC(=O)C(C)(C)[C@H](C(OC(C)=O)C(=O)OC)[C@]12C (stereo not given in full)	4.91% [at 25.3 µM]	
COC(=O)N1CCN(C(=O)Cc2ccc(Cl)c(Cl)c2)[C@@H](CN2CCCC2)C1	19.3%	
COC1C(O)C(C)OC(OC2C(CO)O[C@@H](O[C@@H]3CC4CCC5C(CC[C@]6(C)[C@@H](C7=CC(=O)OC7)CC[C@]56O)[C@@]4(C)[C@H](O)C3)C(O)C2O)C1O (stereo not given in full)		2.82 µM (active)
